# Results published in ChEMBL document CHEMBL2218924, “A broad activity screen in support of a chemogenomic map for kinase signalling research and drug discovery” (Biochem J, 2013).
# Target: RAC-alpha serine/threonine-protein kinase (Homo sapiens) (UniProt P31749)
# Settings: at 1 µM
# RAC-alpha serine/threonine-protein kinase (Homo sapiens), sequence (P31749 whole entry): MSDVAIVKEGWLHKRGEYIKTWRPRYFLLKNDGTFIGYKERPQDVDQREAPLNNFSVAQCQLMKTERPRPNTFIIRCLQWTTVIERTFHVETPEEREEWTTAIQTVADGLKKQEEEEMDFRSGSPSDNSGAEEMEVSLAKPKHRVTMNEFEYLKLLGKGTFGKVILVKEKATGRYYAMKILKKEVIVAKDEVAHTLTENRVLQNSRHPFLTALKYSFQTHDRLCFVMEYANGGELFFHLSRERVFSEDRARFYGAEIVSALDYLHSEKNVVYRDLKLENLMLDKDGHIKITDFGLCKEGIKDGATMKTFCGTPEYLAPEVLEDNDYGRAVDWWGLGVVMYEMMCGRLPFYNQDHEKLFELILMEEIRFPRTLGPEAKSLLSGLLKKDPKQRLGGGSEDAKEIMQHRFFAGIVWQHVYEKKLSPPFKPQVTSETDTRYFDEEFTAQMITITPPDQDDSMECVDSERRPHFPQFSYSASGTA
row,SMILES,residual activity [%]
1,COc1ccc(CNc2nc(N(CCO)CCO)nc3c2ncn3C(C)C)cc1,118
2,Nc1ncnc2c1c(-c1ccc(Oc3ccccc3)cc1)cn2C1CCCC1,105
3,CNc1cc2c(Nc3cccc(Br)c3)ncnc2cn1,98
4,CC(=O)O/N=C1\C(=C2\C(=O)Nc3cc(Br)ccc32)Nc2ccccc21,115
5,CC[n+]1c(/C=C/N(C)c2ccccc2)n(-c2ccccc2)c2ccc(-c3nc4ccccc4s3)cc21,99
6,CCN(CC)CCCCN1c2ccccc2Oc2ccc(Cl)cc21,104
7,COc1ccc(OC)c2c(=S)c3ccccc3[nH]c12,109
8,Cn1nc2c3c(cccc31)C(=O)c1ccccc1-2,111
9,CCCCc1c(-c2ccc(OC)cc2)[nH]c2nccnc12,118
10,COc1cc2ncnc(Nc3ccc(O)c(Br)c3)c2cc1OC,107
11,O=c1cc(-c2cccc3c2Sc2ccccc2S3)oc(N2CCOCC2)c1,99
12,O=C1NC(=O)/C(=C/c2ccc3c(c2)OC(F)(F)O3)S1,102
13,Nc1ncnc2c1cnn2-c1ccccc1,96
14,CCOc1cc2ncnc(Nc3cccc(Br)c3)c2cc1OCC,101
15,COc1ccc2c(c1)c(C1=C(c3c[nH]c4ccccc34)C(=O)NC1=O)cn2CCCN(C)C,110
16,CC(C)n1cnc2c(NCc3ccccc3)nc(NCCCO)nc21,107

# Target: RAC-alpha serine/threonine-protein kinase (Homo sapiens) (UniProt P31749)
# Settings: at 10 µM
row,SMILES,residual activity [%]
1,CN(C)CCCn1cc(C2=C(c3c[nH]c4ccccc34)C(=O)NC2=O)c2ccccc21,104
2,COc1cc2ncnc(N3CCN(C(=O)Nc4ccc(Oc5ccccc5)cc4)CC3)c2cc1OC,107
3,CC(=O)c1ccc(N2CCOCC2)cc1O,111
4,O=C1Cc2c([nH]c3ccc([N+](=O)[O-])cc23)-c2ccccc2N1,104
5,Oc1ccc(Nc2nc(-c3ccc(Cl)cc3)cs2)cc1,94
6,CC(C)n1cnc2/c(=N/c3cccc(Cl)c3)nc(NCCO)[nH]c21,109
7,Nc1nc(Nc2ccc(S(N)(=O)=O)cc2)nn1C(=O)c1c(F)cccc1F,103
8,O=C1NC(=O)C(c2cn(CCCn3ccnc3)c3ccccc23)=C1Nc1ccccc1,102
9,Oc1n[nH]c2nnc(-c3c(-c4ccccc4)nn4ccccc34)cc12,111
10,Cc1nc2cc3nc(-c4cccs4)cnc3cc2n1C,105
11,COc1ccc(CNC(=O)Nc2ncc([N+](=O)[O-])s2)cc1,106
12,O=C(CCCc1ccc(-c2ccccc2F)cc1)Nc1ccc(O)cc1,105
13,N#C/C(=C(\N)Sc1ccc(N)cc1)c1ccccc1C(F)(F)F,108
14,NC(=O)c1ccc2[nH]c(-c3ccc(Oc4ccc(Cl)cc4)cc3)nc2c1,112
15,O=c1c2ccccc2[nH]c(=S)n1CCN1CCC(=C(c2ccc(F)cc2)c2ccc(F)cc2)CC1,107
16,CCC(=O)Nc1ccc2ncnc(Nc3cccc(Br)c3)c2c1,106
17,CC(C)(C)c1nc2c3ccc(F)cc3c3c(=O)[nH]ccc3c2[nH]1,104

row,SMILES,residual activity [%]
1,Cc1ccc(S(=O)(=O)/C=C/C#N)cc1,112
2,COc1ccc(CNc2nc(N(CCO)CCO)nc3c2ncn3C(C)C)cc1,111
3,Nc1ncnc2c1c(-c1ccc(Oc3ccccc3)cc1)cn2C1CCCC1,111
4,CNc1cc2c(Nc3cccc(Br)c3)ncnc2cn1,98
5,CC(=O)O/N=C1\C(=C2\C(=O)Nc3cc(Br)ccc32)Nc2ccccc21,109
6,CC[n+]1c(/C=C/N(C)c2ccccc2)n(-c2ccccc2)c2ccc(-c3nc4ccccc4s3)cc21,107
7,CCN(CC)CCCCN1c2ccccc2Oc2ccc(Cl)cc21,104
8,COc1ccc(OC)c2c(=S)c3ccccc3[nH]c12,104
9,Cn1nc2c3c(cccc31)C(=O)c1ccccc1-2,108
10,CCCCc1c(-c2ccc(OC)cc2)[nH]c2nccnc12,106
11,COc1cc2ncnc(Nc3ccc(O)c(Br)c3)c2cc1OC,105
12,O=c1cc(-c2cccc3c2Sc2ccccc2S3)oc(N2CCOCC2)c1,103
13,O=C1NC(=O)/C(=C/c2ccc3c(c2)OC(F)(F)O3)S1,111
14,Nc1ncnc2c1cnn2-c1ccccc1,96
15,CCOc1cc2ncnc(Nc3cccc(Br)c3)c2cc1OCC,109
16,COc1ccc2c(c1)c(C1=C(c3c[nH]c4ccccc34)C(=O)NC1=O)cn2CCCN(C)C,120
17,CC(C)n1cnc2c(NCc3ccccc3)nc(NCCCO)nc21,110
